# Laboratory results from PubChem BioAssay AID1117361 (Southern Research Institute, 2015).
# Out of some 3,600 compounds screened, about 900 (25%) were called active. No rule for the calls is given here. These entries were drawn from the full list. Measured potencies and affinities stand elsewhere.
# Target: Protein Tat (Human immunodeficiency virus type 1 group M subtype B (isolate HXB2)) (UniProt P04608)
# Assay: HIV-1 Tat–TAR interaction blockers – biochemical, fluorescence polarization, FAM-labeled TAR RNA, counter-screen for Vif-APOBEC3G degradation inhibitor project, dose response (AID 1117361)
# Settings: Tat-TAR RNA binding; series mostly up to 100 µM
row,SMILES,outcome
1,CN1CCN(/C=C(\C#N)S(=O)(=O)c2ccc(Cl)cc2)CC1,inactive
2,S=C(NCc1ccccn1)Nc1ccc(Cl)c(Cl)c1,inactive
3,O=C(NCc1ccc(F)cc1)C1CCC(CNc2c(N3CCCCC3)c(=O)c2=O)CC1 (centres undefined),inactive
4,Cc1cc(C)cc(N(CC(=O)NCc2cccnc2)S(C)(=O)=O)c1,inactive
5,CCSc1nnc(NC(=O)c2cccc3ccccc23)s1,inactive
6,Cc1ccc(C(C)C)c(OCCN(C)C)c1,inactive
7,Cc1cc(C)cc(CC2CC(=O)N(c3ccc4c(c3)OCCO4)C2=O)c1 (centres undefined),inactive
8,COc1ccc(C2OC(=O)CC2C(=O)N2CCN(c3cc(Cl)ccc3C)CC2)cc1OC (centres undefined),inactive
9,CCOC(=O)C(C#N)(Cc1ccc2ccccc2n1)Cc1ccc2ccccc2n1,inactive
10,Cc1ccccc1NS(=O)(=O)c1ccc2[nH]cc(C(=O)N(C)Cc3ccco3)c(=O)c2c1,inactive
11,CC1CCCCN1CCCNC(=O)C1CCN(c2nc3ccccc3o2)CC1 (centres undefined),inactive
12,COc1ccccc1CNCC(=O)Nc1ccc(N2CCOCC2)cc1,inactive
13,CCN(CC)c1ccc(NC(=O)c2ccco2)cc1,inactive
14,CCOc1ccc(Cl)cc1S(=O)(=O)N1CCN(c2ccc(F)cc2)CC1,inactive
15,O=C1CC(NCc2ccco2)C(=O)N1CCc1ccccc1 (centres undefined),inactive
16,COc1ccccc1N1C(=O)CC(Sc2nccc(C)n2)C1=O (centres undefined),inactive
17,O=C(Nc1ccc(COc2ccccc2)cc1)Oc1ccccc1N1CCOCC1,inactive
18,O=C(CSc1ccc(Cl)cc1)c1ccco1,inactive
19,O=[N+]([O-])c1ccc(-c2c[nH]c(=S)[nH]2)cc1,inactive
20,CC1(C)OC(=O)C(=CNC(Cc2c[nH]c3ccccc23)C(=O)O)C(=O)O1 (centres undefined),inactive
21,CC(C)(C)c1ccc(OCC(=O)NCCN2CCCC2)cc1,inactive
22,Cc1ccc(S(=O)(=O)N2CCOCC2)cc1C(=O)Nc1nc2ccccc2[nH]1,inactive
23,CC(NC(=O)c1ccco1)C1CCCO1 (centres undefined),inactive

row,SMILES,outcome
1,CC1(C)Cc2c(cnn2-c2ccccc2)C(NC(=O)CCCN2CCCCC2=O)C1 (centres undefined),inactive
2,O=S(=O)(NCc1cn2ccsc2n1)c1cccs1,inactive
3,Nc1cccc2c1C(=O)N(C(=O)/C=C/c1cccc(Br)c1)C2=O,inactive
4,COc1ccc(NC(=O)O/N=C/c2ccccc2Cl)cc1,inactive
5,Cc1ccc(OCC(=O)NNC(=O)CCc2ccccc2)cc1,inactive
6,Cc1ccc(S(=O)(=O)N/N=C/c2ccc(OCC(=O)Nc3ccccc3Cl)cc2)cc1,inactive
7,COc1ccc(OC)c(NC(=O)CCN2CCC(C)CC2)c1,inactive
8,COc1ccccc1N(C)S(=O)(=O)c1ccc(C(=O)NC(C)(C)C)cc1,inactive
9,Cc1ccn(C(=O)c2cc3ccccc3oc2=O)n1,inactive
10,COc1ccc(-n2ncc3c(N4CCC(C(N)=O)CC4)ncnc32)cc1,inactive
11,CCOc1ccc(-n2c(SCC(N)=O)nnc2-c2cccnc2)cc1,inactive
12,CCCn1c(SCC(=O)c2cc(C)ccc2C)n[nH]c1=O,inactive
13,CCOC(=O)CSc1nnc(CNC(=O)c2ccccc2OC)n1-c1ccc(OC)cc1,inactive
14,Cc1cccc(-n2c(=O)cc(N3CCN(c4ccc(F)cc4)CC3)[nH]c2=O)c1,inactive
15,Cc1ccc(C)c(-n2c(SCC(N)=O)nnc2-c2ccccn2)c1,inactive
16,S=C1NC2(CCCCCC2)N=C1c1ccccc1,inactive
17,Cc1ccc(C)c(/C(O)=C2/C(=O)C(=O)N(CCN3CCOCC3)C2c2ccco2)c1 (centres undefined),inactive
18,COc1ccc(OC)c(NC(=O)CC2C(=O)NCCN2C(=O)Nc2cccc(Cl)c2)c1 (centres undefined),inactive
19,Cc1ccnc(N2CCC(C(=O)NNC(=O)c3ccccc3C)CC2)n1,inactive
20,O=C(O)C1CCN(S(=O)(=O)/C=C/c2ccccc2)CC1,inactive
21,CCn1c(CNC(=O)Cc2ccc(OC)cc2)nnc1SCC(=O)Nc1ccc(C(=O)O)cc1,inactive
22,Cc1nn(C(=O)c2cccnc2)c(C)c1C,inactive
23,COC(=O)Cc1c(C)nc2nc(-c3cccnc3)[nH]n2c1=O,inactive

row,SMILES,outcome
1,O=C(NCc1ccco1)C1CCCN(S(=O)(=O)c2cccc3nsnc23)C1 (centres undefined),inactive
2,c1ccc(SCc2nc3ccccc3[nH]2)cc1,inactive
3,COc1cc(/C=C(\C#N)c2nc3ccccc3[nH]2)c([N+](=O)[O-])cc1OCc1ccccc1,inactive
4,CC1(C)C2CCC1(CS(=O)(=O)Nc1cccc(S(N)(=O)=O)c1)C(=O)C2 (centres undefined),inactive
5,COc1ccc(N2CCN(C(=O)c3c(-c4ccccc4)noc3C)CC2)cc1,inactive
6,COc1ccc(NC(=O)c2c(OC)cccc2OC)c(OC)c1,inactive
7,COc1ccc(OC)c(NC(=O)NCc2ccc(F)cc2)c1,inactive
8,Cn1nc(CC(=O)NCCN2C(=O)CSC2=O)c2ccccc2c1=O,inactive
9,CCOc1ccc(-n2c(SCC(=O)Nc3cc(C)on3)nnc2-c2c[nH]c3ccccc23)cc1,inactive
10,COc1cccc(NC(=O)Nc2nnc(N3C(C)CCCC3C)s2)c1 (centres undefined),inactive
11,COC(=O)c1cc(=O)n(Cc2ccc3c(c2)OCO3)c(=Nc2ccc(F)c(Cl)c2)s1,inactive
12,COCCn1c(SCC(=O)Nc2ccccc2F)nc2c([nH]c3ccccc32)c1=O,inactive
13,O=C(O)CN1C(=O)CSc2ccccc21,inactive
14,COc1ccc(NC2=NC(C)(CO)CS2)cc1 (centres undefined),inactive
15,COc1ccc(Nc2nc3ccccc3nc2-n2nc(C)cc2C)cc1,inactive
16,CCOC(=O)C(C(=O)OCC)C(CC(=O)C1CC1)c1ccccc1 (centres undefined),inactive
17,O=C(O)/C=C/C(=O)NNc1ncnc2ccccc12,inactive
18,CCCCCCCCNc1ncnc2ccccc12,inactive
19,O=C(CSc1nnc(CNC(=O)c2ccccc2F)o1)c1ccccc1,inactive
20,CCc1ccccc1NC(=O)c1cc2ncc(Br)cn2n1,inactive
21,COc1ccc(Br)c(C(=O)NC(C)(C)CO)c1,inactive
22,O=[N+]([O-])c1ccc2c([N+](=O)[O-])ccc3c2c1CC3,inactive
23,CCC(=O)Nc1cccc(-c2nc3ccccc3c(=O)o2)c1,inactive

row,SMILES,outcome
1,O=C(O)CSCc1c(F)cccc1Cl,inactive
2,CC(C(=O)NCC1CCCCC1)N(C)Cc1ccc(Br)cc1 (centres undefined),inactive
3,O=S(=O)(O)c1cccc2c(N=Nc3ccc(O)c4ncccc34)cccc12,inactive
4,O=C(c1ccccc1)c1ccc(OC(=O)N2CCOCC2)cc1,inactive
5,CCOC(=O)N1CCN(C(=O)c2ccc(NC(=O)c3ccc(C)cc3)cc2)CC1,inactive
6,CCC(CC)C(=O)Nc1cccc(C(=O)N2CCOCC2)c1,inactive
7,O=C(c1ccc(-n2cnnn2)cc1)N1CCOCC1,inactive
8,CC(C)CCNC(=O)c1ccc2c(SCC(=O)O)c3c(nc2c1)CCC3,inactive
9,CCOC(=O)C1CCN(C(=O)c2ccc3snnc3c2)CC1,inactive
10,O=C(Nc1cccc(S(=O)(=O)N2CCCCC2)c1)c1ccc2c(=O)n3c(nc2c1)CCCCC3,inactive
11,O=C(NNC(=O)c1ccccc1-n1cccc1)c1ccc(Cl)c(Cl)c1,inactive
12,CC(C)(C)NC(=O)c1cnn2c1NC(c1ccc(F)cc1)CC2C(F)(F)F (centres undefined),inactive
13,CN(C)C=NC(=O)/C(C#N)=C1\CCc2ccccc2N1,inactive
14,Nn1c(SCC(=O)NCCc2ccc(F)cc2)nnc1C1CCCCC1,inactive
15,COc1ccccc1CNC(=O)CCS(=O)(=O)c1ccc2c(c1)CCCN2C(C)=O,inactive
16,CCOC(=O)Nc1ccc2c(CN3C(=O)NC4(CCCC4)C3=O)cc(=O)oc2c1,inactive
17,Cc1ccc(N(CN2C(=O)C3CC=CCC3C2=O)C(=O)c2ccco2)cc1Cl (centres undefined),inactive
18,CCc1[nH]nc2c1C1(CCN(C(=O)OCc3ccccc3)CC1)C(C#N)=C(N)O2,inactive
19,Cc1[nH]c2ccccc2c1Cc1nnc(SCc2ccccc2)o1,inactive
20,Cn1cc(CN2CCN(CCO)CC2)c(-c2ccc(Oc3ccccc3)cc2)n1,inactive
21,CCc1c(O)nc(N2CCN(Cc3ccccc3)CC2)[nH]c1=O,inactive
22,O=c1ccccn1Cc1c(F)cccc1Cl,inactive
23,CCOC(=O)c1cnc(-c2ccccc2)nc1Oc1ccc(C)cc1,inactive

row,SMILES,outcome
1,CCOc1ccc(-n2c(C)nc(O)c2N=Nc2ccccc2)cc1,inactive
2,CCOc1ccccc1NC(=O)Cn1c(-c2ccc(Cl)cc2)noc1=O,inactive
3,CCOc1ccc(C(=O)N2CCCN(C(=O)c3ccc(OCC)cc3)CC2)cc1,inactive
4,CCOC(=O)Cn1c(=O)n(CC(=O)OCC)c2ccccc21,inactive
5,CCOc1ccccc1CNC(=O)Cn1c(=O)oc2ccccc21,inactive
6,Cc1sc(NC(=O)CN2CCOCC2)nc1-c1ccc2c(c1)CCN2S(=O)(=O)c1ccccc1,inactive
7,COc1ccccc1NC(=O)COC(=O)c1c(NC(C)=O)sc(C)c1C,inactive
8,CCOc1ccc(-n2c(SC)nc3c(c2=O)SCC3)cc1,inactive
9,CC(C)Oc1ccc(CNCC2(O)CCOC(C)(C)C2)cc1 (centres undefined),inactive
10,Cc1sc(NC(=O)CSc2nnnn2C(C)C)c(C#N)c1C,inactive
11,CNc1sc(C(=O)c2cccs2)c(N)c1-c1nc2ccccc2s1,inactive
12,COCCNC(=O)CN1C(=O)CSc2ncccc21,inactive
13,CC(=O)OC1OCCOC1NC(=S)Nc1ccc(C)cc1 (centres undefined),inactive
14,COc1ccc(OCc2nnc3n2N=C(c2ccc(OC)cc2)CS3)cc1,inactive
15,CCn1c(SCC(=O)c2ccc(F)cc2)nnc1-c1ccoc1C,inactive
16,COc1ccc(C(=O)O)cc1S(=O)(=O)N1CCCc2ccccc21,inactive
17,CCCCOc1ccccc1C1NC(=O)NC(C)=C1C(=O)OCc1ccco1 (centres undefined),inactive
18,COC(=O)CSc1nnc(-c2ccccc2OC)n1-c1ccc(C)cc1,inactive
19,CCOc1cc(C)c(Cl)cc1S(=O)(=O)NCc1ccco1,inactive
20,Oc1cc2c(cc1O)[C@@H](c1ccccc1)CNCC2,inactive
21,CC1CCc2cc(F)ccc2N1C(=O)CSc1nnc(-c2cccs2)n1C (centres undefined),inactive
22,CCOc1cc(S(=O)(=O)NCc2ccccn2)c(C)cc1C,inactive
